Measurements from article PMC7862700, “An all-to-all approach to the identification of sequence-specific readers for epigenetic DNA modifications on cytosine”.

Legend:
Assay in all cases: DAPPL (digital affinity profiling via proximity ligation, sequencing); 10 mM Tris-HCl pH 7.5, 50 mM NaCl, 1 mM DTT, 4% glycerol, room temperature, 30 min; GST-TFs on glutathione beads, 16-mer random dsDNA library, 0.1% formaldehyde crosslink after washing; high values mean tight binding
Details in all cases: protein: recombinant; tags: N-terminal GST; dsDNA, one strand shown
[1] = biological target: T1, ERF (Homo sapiens, UniProt P50548 1-548)
T1 sequence: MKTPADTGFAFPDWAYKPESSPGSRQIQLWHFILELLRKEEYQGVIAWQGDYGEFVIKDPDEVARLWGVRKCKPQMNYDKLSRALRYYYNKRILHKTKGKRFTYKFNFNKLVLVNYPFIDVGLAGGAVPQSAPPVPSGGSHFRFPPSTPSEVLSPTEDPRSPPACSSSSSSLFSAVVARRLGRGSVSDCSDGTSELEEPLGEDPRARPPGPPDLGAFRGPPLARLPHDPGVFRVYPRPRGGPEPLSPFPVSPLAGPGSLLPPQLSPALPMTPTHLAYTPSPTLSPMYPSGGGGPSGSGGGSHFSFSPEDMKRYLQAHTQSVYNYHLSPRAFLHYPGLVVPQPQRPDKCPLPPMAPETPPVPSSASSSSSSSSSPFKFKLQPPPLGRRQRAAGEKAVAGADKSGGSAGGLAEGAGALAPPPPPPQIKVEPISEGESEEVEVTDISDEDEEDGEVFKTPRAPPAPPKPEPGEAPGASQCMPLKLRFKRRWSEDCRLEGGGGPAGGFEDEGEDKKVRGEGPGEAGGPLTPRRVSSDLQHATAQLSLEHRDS
Outline: (§1)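 Binding signal is defined as a hexamer's read frequency for one factor over its frequency for the tag-only sample. To obtain reads, GST-fused human transcription factors were expressed in yeast, captured on glutathione beads, barcoded with DNA and pooled with that sample. Pools met 200 nmole of a 16-mer random double-stranded DNA library in Tris/NaCl/DTT/glycerol buffer for 30 min at room temperature before washing, 0.1% formaldehyde crosslinking, proximity ligation (BsaI/T4 ligase, 1 h, 37 °C), PCR and Illumina NextSeq500 sequencing.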

[2] = biological target: T2, ETV3L (Homo sapiens, UniProt Q6ZN32 1-361)
T2 sequence: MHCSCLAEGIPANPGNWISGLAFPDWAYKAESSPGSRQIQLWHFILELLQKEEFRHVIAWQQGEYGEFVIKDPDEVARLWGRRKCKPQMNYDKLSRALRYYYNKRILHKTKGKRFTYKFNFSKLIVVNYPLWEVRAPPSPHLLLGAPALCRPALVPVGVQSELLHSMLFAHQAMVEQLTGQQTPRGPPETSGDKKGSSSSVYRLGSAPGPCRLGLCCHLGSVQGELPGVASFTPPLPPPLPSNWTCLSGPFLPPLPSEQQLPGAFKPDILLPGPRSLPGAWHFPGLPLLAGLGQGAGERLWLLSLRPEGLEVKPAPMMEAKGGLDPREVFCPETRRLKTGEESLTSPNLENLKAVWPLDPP
Outline: as §1

[3] = biological target: T3, ETS2 (Homo sapiens, UniProt P15036 1-469)
T3 sequence: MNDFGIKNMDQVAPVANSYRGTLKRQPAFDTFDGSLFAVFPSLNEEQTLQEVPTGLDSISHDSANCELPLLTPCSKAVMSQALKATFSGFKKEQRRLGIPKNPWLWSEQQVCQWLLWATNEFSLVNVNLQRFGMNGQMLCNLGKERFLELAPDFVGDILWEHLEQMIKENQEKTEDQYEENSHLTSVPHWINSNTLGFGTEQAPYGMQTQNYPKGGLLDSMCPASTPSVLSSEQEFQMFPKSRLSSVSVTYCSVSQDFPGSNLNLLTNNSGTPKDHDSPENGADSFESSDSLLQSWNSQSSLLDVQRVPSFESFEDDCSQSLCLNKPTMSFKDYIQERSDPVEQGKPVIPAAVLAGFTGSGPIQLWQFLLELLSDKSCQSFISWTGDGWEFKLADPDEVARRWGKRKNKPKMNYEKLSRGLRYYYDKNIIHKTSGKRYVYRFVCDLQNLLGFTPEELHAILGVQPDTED
Outline: as §1

[4] = biological target: T4, SPDEF (Homo sapiens, UniProt O95238 1-335)
T4 sequence: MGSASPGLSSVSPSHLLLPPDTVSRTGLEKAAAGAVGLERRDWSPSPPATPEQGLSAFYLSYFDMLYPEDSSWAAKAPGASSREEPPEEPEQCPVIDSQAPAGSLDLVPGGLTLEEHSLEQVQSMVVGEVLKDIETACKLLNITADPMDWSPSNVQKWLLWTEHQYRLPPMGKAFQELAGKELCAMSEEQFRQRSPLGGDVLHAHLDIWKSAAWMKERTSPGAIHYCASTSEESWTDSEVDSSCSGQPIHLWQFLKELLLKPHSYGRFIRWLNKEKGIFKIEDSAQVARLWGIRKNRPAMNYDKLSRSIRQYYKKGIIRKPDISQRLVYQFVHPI
Outline: as §1

[5] = biological target: T5, ETV7 (Homo sapiens, UniProt Q9Y603 1-341)
T5 sequence: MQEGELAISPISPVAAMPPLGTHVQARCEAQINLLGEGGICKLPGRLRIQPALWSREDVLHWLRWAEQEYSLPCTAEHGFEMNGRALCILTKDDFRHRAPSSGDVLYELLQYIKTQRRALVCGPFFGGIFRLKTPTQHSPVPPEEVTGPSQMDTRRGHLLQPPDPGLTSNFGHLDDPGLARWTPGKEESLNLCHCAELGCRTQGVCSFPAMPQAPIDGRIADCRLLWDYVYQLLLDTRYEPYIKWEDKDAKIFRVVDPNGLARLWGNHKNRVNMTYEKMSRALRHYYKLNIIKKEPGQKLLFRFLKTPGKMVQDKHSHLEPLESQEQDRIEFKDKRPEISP
Outline: as §1

[6] = biological target: T6, ELF5 (Homo sapiens, UniProt Q9UKW6-2 1-255)
T6 sequence: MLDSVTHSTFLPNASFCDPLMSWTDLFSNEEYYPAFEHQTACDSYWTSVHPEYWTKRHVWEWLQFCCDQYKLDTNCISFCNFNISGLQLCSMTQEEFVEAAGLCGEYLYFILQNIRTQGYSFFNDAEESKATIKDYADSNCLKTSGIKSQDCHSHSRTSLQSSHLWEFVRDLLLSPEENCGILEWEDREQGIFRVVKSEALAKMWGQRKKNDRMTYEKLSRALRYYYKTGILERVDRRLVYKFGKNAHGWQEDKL
Outline: as §1

[7] = biological target: T7, ETV3 (Homo sapiens, UniProt P41162-2 1-143)
T7 sequence: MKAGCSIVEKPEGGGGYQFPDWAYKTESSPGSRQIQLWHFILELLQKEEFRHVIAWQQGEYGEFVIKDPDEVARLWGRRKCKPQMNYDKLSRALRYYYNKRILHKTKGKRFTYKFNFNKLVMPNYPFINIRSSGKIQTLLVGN
Outline: as §1

[8] = biological target: ETV6 (Homo sapiens, UniProt P41212 1-452)
Outline: as §1

Chain of ETV6 (P41212 whole entry): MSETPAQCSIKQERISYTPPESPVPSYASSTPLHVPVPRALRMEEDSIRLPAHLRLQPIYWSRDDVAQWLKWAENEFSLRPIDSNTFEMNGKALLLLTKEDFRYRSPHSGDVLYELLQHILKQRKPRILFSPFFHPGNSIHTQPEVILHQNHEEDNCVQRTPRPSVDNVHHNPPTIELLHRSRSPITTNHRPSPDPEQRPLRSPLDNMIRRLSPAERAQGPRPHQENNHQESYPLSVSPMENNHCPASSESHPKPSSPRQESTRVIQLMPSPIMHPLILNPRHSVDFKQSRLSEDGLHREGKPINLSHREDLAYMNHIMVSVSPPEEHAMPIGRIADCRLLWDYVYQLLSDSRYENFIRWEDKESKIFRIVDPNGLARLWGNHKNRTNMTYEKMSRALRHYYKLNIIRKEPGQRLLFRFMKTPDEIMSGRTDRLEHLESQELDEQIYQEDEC

| Sequence | binding signal [1] | binding signal [2] | binding signal [3] | binding signal [4] | binding signal [5] | binding signal [6] | binding signal [7] | binding signal [8] |
| --- | --- | --- | --- | --- | --- | --- | --- | --- |
| TCTAAT | 1.26 fold enrichment (6-mer frequency, TF over GST control) | 1.14 fold enrichment (6-mer frequency, TF over GST control) | 1.21 fold enrichment (6-mer frequency, TF over GST control) | 1.21 fold enrichment (6-mer frequency, TF over GST control) | 1.07 fold enrichment (6-mer frequency, TF over GST control) | 1.11 fold enrichment (6-mer frequency, TF over GST control) | 1.05 fold enrichment (6-mer frequency, TF over GST control) | 1.2 fold enrichment (6-mer frequency, TF over GST control) |
| ATTATA | 1.3 fold enrichment (6-mer frequency, TF over GST control) | 1.33 fold enrichment (6-mer frequency, TF over GST control) | 1.37 fold enrichment (6-mer frequency, TF over GST control) | 1.23 fold enrichment (6-mer frequency, TF over GST control) | 1.37 fold enrichment (6-mer frequency, TF over GST control) | 1.24 fold enrichment (6-mer frequency, TF over GST control) | 1.28 fold enrichment (6-mer frequency, TF over GST control) | 1.3 fold enrichment (6-mer frequency, TF over GST control) |
| TTCTTT | 1.08 fold enrichment (6-mer frequency, TF over GST control) | 1.27 fold enrichment (6-mer frequency, TF over GST control) | 1.32 fold enrichment (6-mer frequency, TF over GST control) | 1.08 fold enrichment (6-mer frequency, TF over GST control) | 1.24 fold enrichment (6-mer frequency, TF over GST control) | 1.13 fold enrichment (6-mer frequency, TF over GST control) | 1.2 fold enrichment (6-mer frequency, TF over GST control) | 1.14 fold enrichment (6-mer frequency, TF over GST control) |
| TCCTTC | 1.95 fold enrichment (6-mer frequency, TF over GST control) | 1.9 fold enrichment (6-mer frequency, TF over GST control) | 2.09 fold enrichment (6-mer frequency, TF over GST control) | 2.21 fold enrichment (6-mer frequency, TF over GST control) | 1.92 fold enrichment (6-mer frequency, TF over GST control) | 3.06 fold enrichment (6-mer frequency, TF over GST control) | 2.21 fold enrichment (6-mer frequency, TF over GST control) | 2.31 fold enrichment (6-mer frequency, TF over GST control) |
